An excerpt weighted towards active compounds, which were near 18% of everything screened.
HepG2 tox – kills HepG2 cells in TGF-b inhibitor counter-screen | HepG2 CAGA-GFP viability, ATP luminescence, 18 h | Potency, µM (top dose mostly 46.1 µM), without a hit: top-dose activity change, negative = cytotoxicity, actives largely listed as cytotoxic | hit rate 0.76% among 410,000 | AID 588856; further: potency means the concentration at half of the fitted maximal effect
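HepG2 CAGA-GFP cells (1000/well, DMEM with 1% FBS) received compound, then TGF-beta at 500 pg/mL final, and were incubated 18 hours at 37 degrees C. Viability was read by CellTiter-Glo luminescence. Media-only wells were set as complete cell-killing and DMSO as no toxicity.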
IL-1B inflam inh – blocks inflammasome-driven IL-1 beta release | THP-1 LPS/ATP IL-1B secretion, AlphaLISA, 16 h; stronger effect = lower value | activity change, % at 57.5 µM | hit rate 4.7% among 360,000 | AID 743279; in the data active means activity change below about -50%; inconclusive means mostly about -30% to -49%; further: on the % scale 0 is the no-effect control and ±100 the full control effect
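Secreted IL-1B measured by AlphaLISA bead assay after 16 h compound exposure of THP-1 cells; compounds (final up to 57.5 uM) added 1 h before LPS (250 ng/mL) and ATP (1.25 mM) stimulation; lower signal means less secretion.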
TDP1 block – TDP1 (human) enzyme inhibition; recombinant TDP1, AlphaScreen DNA substrate cleavage; Potency, µM (top dose mostly 130 µM), without a hit: at the top dose activity change, negative = inhibition, hits mostly inhibitors; hit rate 0.28% among 350,000; AID 485290; further: potency means the concentration at half of the fitted maximal effect; on the % scale 0 is the no-effect control and ±100 the full control effect; nearly all actives have a fitted effect of over 40% in size
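Recombinant human Tdp1 (E. coli-expressed, 1 nM final) preincubated with compounds 15 min at room temperature, then 5'-biotin/3'-phosphotyrosine-FITC DNA substrate (15 nM final) added for 5 min. AlphaScreen beads (10 ug/ml final) added 10 min; cleavage lowers signal.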
TDP1 cell CPT – DT40-hTDP1 cell growth loss with CPT | Potency, µM (doses to about 46.2 µM), for inactives: at the highest dose activity change, negative = growth inhibition, most hits filed as inhibitors | chicken DT40 Tdp1-/-;hTDP1 cells + 20 nM CPT, ATP luminescence, 48 h | hit rate 12% among 420,000; further: potency means the concentration at half of the fitted maximal effect; on the % scale 0 is the no-effect control and ±100 the full control effect; nearly all actives have a fitted effect of over 55% in size
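Chicken DT40 Tdp1-/- cells stably complemented with human TDP1 were seeded at 400 cells/well in medium containing 20 nM camptothecin, exposed to pin-transferred compounds, and grown at 37 °C for at least 48 hr. Viability was read as ATP luminescence.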
DT40 TDP1 no CPT – qHTS for Inhibitors of human tyrosyl-DNA phosphodiesterase 1 (TDP1): qHTS in cells in absence of CPT; DT40 Tdp1-/- hTDP1 cells, no CPT, ATP luminescence, 48 h; hit rate 15% among 420,000; AID 686978, 2013; Potency, µM (highest dose often 46.2 µM), for the others: top-dose activity change, negative = growth inhibition, usual class: inhibitors; further: potency means the concentration at half of the fitted maximal effect; on the % scale 0 is the no-effect control and ±100 the full control effect; nearly all actives have a fitted effect of over 55% in size
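Cells were dispensed at 400 per well, compounds added by pin tool, plates incubated ≥48 hr at 37 °C, then CellTiter-Glo added for 30 min at room temperature before luminescence reading. Line: DT40 Tdp1-/- complemented with hTDP1; camptothecin omitted.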
TGFb SMAD3 inh – blocks TGF-b signaling; hit rate 1.2% among 410,000; AID 588855; HepG2 CAGA-GFP TGF-b/SMAD3 reporter, GFP fluorescence, 18 h; TGF-beta stimulated, 500 pg/mL final; Potency, µM (doses to about 46.1 µM), for the others: at the top dose activity, negative = inhibition, actives largely listed as inhibitors; further: potency means the concentration at half of the fitted maximal effect; on the % scale 0 is the no-effect control and ±100 the full control effect; nearly all actives have a fitted effect of over 65% in size
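HEPG2 CAGA-GFP reporter cells (1000/well, DMEM with 1% FBS) received compounds, then recombinant TGF-beta at 500 pg/mL final for 18 hours at 37 degrees C. Per-cell GFP summed per well was normalised to unstimulated and stimulated DMSO controls before curve fitting.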
* marks the source's active call; other numbers are inactive results; ? = inconclusive; · = not tested or not shown. Unless noted, the call rests on the fitted dose curve; in most records, active means well fitted curve in the direction sought with a large enough effect; inconclusive means small, poorly fitted or top-dose-only effect, or another doubt; inactive means no such curve, though single readings can be large; an effect the other way counts as inactive or inconclusive.

SMILES	HepG2 tox	IL-1B inflam inh	TDP1 block	TDP1 cell CPT	DT40 TDP1 no CPT	TGFb SMAD3 inh
COc1cccc(C(NC(C)=O)c2ccc3cccnc3c2O)c1 (stereo unspecified)	-25%	203	·	0.73µM*	0.92µM*	?
COc1ccc(Br)cc1CNC(=O)CCCn1c(=O)c2cccn2c2cccnc21	-28%	·	-8%	?	18µM*	?
CCN(CC)C(=O)c1c(-c2ccccc2)c(-c2ccccc2)nn(CC)c1=O	7%	·	7%	?	?	0%
CCOC(=O)c1c(C)[nH]c(CCC(=O)NCc2ccc(CC)cc2)c1C	-22%	·	3%	?	18µM*	-4%
CCOc1ccc(NC(=O)c2cc(SC)ccc2Cl)cc1	-1%	-18	-3%	18µM*	16µM*	-3%
FC(F)(F)c1cccc(Cc2noc(CN3CCC(c4ccncc4)CC3)n2)c1	-34%	-13	8%	5.8µM*	7.3µM*	?
COc1ccc(OC)c(C(=O)/C=C/c2cccnc2)c1	-44%	-98*	15%	?	12µM*	?
S=C1NC2=C(CCCC2=C2SCCCS2)C(c2ccccc2)N1 (stereo unspecified)	-4%	-5	5%	?	?	-11%
COCCNC(=O)CSc1nnc(-c2ccc(C)cc2)c(-c2ccc(C)cc2)n1	-1%	-26	3%	26µM*	?	-4%
Cc1noc(/C=C/c2ccco2)c1S(=O)(=O)N1CCC(C(=O)N2c3ccccc3CC2C)CC1 (stereo unspecified)	-10%	?	6%	15µM*	18µM*	0%
COc1cc2c(cc1OC)C(c1c[nH]c3ccccc13)NCC2 (stereo unspecified)	·	·	7%	?	?	·
COc1ccccc1S(=O)(=O)c1ccccc1[N+](=O)[O-]	0%	36	0%	-28%	0%	?
CCCCc1cc(=O)oc2cc(C)c3c(C)coc3c12	-4%	·	-1%	15µM*	?	4%
CN(C)C1=NCCN1CCCC1CCCC1	3%	23	-5%	?	12µM*	6%
CCOc1ccccc1NC(=O)C(=O)Nc1ccc2nc3n(c(=O)c2c1)CCCCC3	-7%	·	0%	23µM*	18µM*	1%
O=C(N/N=C\c1ccccn1)c1ccccc1O	3.2µM*	-123*	3%	15µM*	?	?
Cc1ccc(N2CCn3c2nc2c3c(=O)n(Cc3cccc(Cl)c3)c(=O)n2C)cc1C	4%	·	8%	?	-21%	-29%
COc1ccc(CCNC(=O)CSc2nnc(-c3ccccc3)o2)cc1OC	-3%	-12	2%	-17%	-1%	-11%
Cc1ccc(C(=O)Nc2cccc(-c3nc(CNC(=O)c4cccc(C)c4C)c(C)o3)c2)s1	·	·	·	23µM*	21µM*	·
CN(C)c1cccc(NC(=O)C2Cc3c(-c4ccc(Cl)cc4)ccnc3O2)c1 (stereo unspecified)	-43%	-28	·	?	?	?
